# PubChem BioAssay (EPA / NIEHS)
# Activity calls are given as the source filed them. Rule for the calls: active = hit-call score of the fitted dose curve at least 0.9, where 1 is the maximum; inactive = score below 0.9.
# How the values were obtained:
# [1] = read-out: Cytochrome P450 (CYP1A1), CYP1A1 (gene 1543); assay: LTEA_HepaRG_CYP1A1: Life Technologies and Expression Analysis (LTEA) Assay for Cytochrome P450 (CYP1A1) using HepaRG (AID 2283454); conditions: mRNA level, 48 h; actives raise or lower the signal
# How it was run: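 qRT-PCR read-out: CYP1A1 transcript normalized to three housekeeping genes, fitted bidirectionally against 0.5% DMSO vehicle baseline. Human HepaRG cells, 48 h chemical exposure, 8-point half-log series topping at 100 uM.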
# [2] = read-out: CFLAR gene, CFLAR (gene 8837); assay: LTEA_HepaRG_CFLAR: Life Technologies and Expression Analysis (LTEA) Assay for CFLAR gene using HepaRG (AID 2283455); conditions: mRNA level, 48 h; actives raise or lower the signal
# How it was run: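 Differentiated HepaRG cells in serum-free induction medium were exposed 48 h in duplicate to eight half-log concentrations up to 100 uM in 0.5% DMSO; mRNA measured by TaqMan qRT-PCR, normalized to ACTB, GAPDH, POLR2A; bidirectional fitting versus DMSO.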
# [3] = read-out: Forkhead box O1 (FOXO1), FOXO1 (gene 2308); assay: LTEA_HepaRG_FOXO1: Life Technologies and Expression Analysis (LTEA) Assay for Forkhead box O1 (FOXO1) using HepaRG (AID 2283456); conditions: mRNA level, 48 h; actives raise or lower the signal
# How it was run: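 Differentiated HepaRG cells, in serum-free induction medium with 0.5% DMSO, exposed 48 h in duplicate to 8-point half-log series from 100 uM. FOXO1 mRNA measured by TaqMan qRT-PCR, normalized to ACTB, GAPDH, POLR2A; bidirectional fit versus DMSO.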
# [4] = read-out: growth arrest and DNA damage 45 (GADD45A), GADD45A (gene 1647); assay: LTEA_HepaRG_GADD45A: Life Technologies and Expression Analysis (LTEA) Assay for growth arrest and DNA damage 45 (GADD45A) using HepaRG (AID 2283458); conditions: mRNA level, 48 h; actives raise or lower the signal
# How it was run: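 Human HepaRG liver cells are treated in duplicate for 48 h with chemicals in 0.5% DMSO, highest concentration 100 uM. Expression is read by qRT-PCR and analyzed in both directions against vehicle.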
# [5] = read-out: Forkhead box O3 (FOXO3), FOXO3 (gene 2309); assay: LTEA_HepaRG_FOXO3: Life Technologies and Expression Analysis (LTEA) Assay for Forkhead box O3 (FOXO3) using HepaRG (AID 2283459); conditions: mRNA level, 48 h; actives raise or lower the signal
# How it was run: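 Differentiated human HepaRG cells, 48 h post-plating, exposed in duplicate for 48 h in serum-free induction medium; 8-point half-log series from 100 uM in 0.5% DMSO. FOXO3 mRNA by TaqMan qRT-PCR, normalized to ACTB/GAPDH/POLR2A; bidirectional fit versus DMSO.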
# [6] = read-out: ABC Transporter (ABCB1), ABCB1 (gene 5243); assay: LTEA_HepaRG_ABCB1: Life Technologies and Expression Analysis (LTEA) Assay for ABC Transporter (ABCB1) using HepaRG (AID 2283460); conditions: mRNA level, 48 h; actives raise or lower the signal
# How it was run: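 HepaRG cells exposed in duplicate for 48 h in serum-free induction medium to eight half-log concentrations up to 100 uM in 0.5% DMSO. ABCB1 mRNA quantified by qRT-PCR, normalised to ACTB, GAPDH and POLR2A; fitted bidirectionally versus DMSO.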
# [7] = read-out: growth arrest and DNA damage 45 (GADD45B), GADD45B (gene 4616); assay: LTEA_HepaRG_GADD45B: Life Technologies and Expression Analysis (LTEA) Assay for growth arrest and DNA damage 45 (GADD45B) using HepaRG (AID 2283461); conditions: mRNA level, 48 h; actives raise or lower the signal
# How it was run: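 qRT-PCR read-out (Fluidigm TaqMan, housekeeping-normalized) of mRNA change in human HepaRG cells after 48 h chemical exposure; 8-point curve, top 100 uM, half-log steps, 0.5% DMSO vehicle; gain or loss fitted relative to DMSO baseline.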
# [8] = read-out: ABC Transporter (ABCB11), ABCB11 (gene 8647); assay: LTEA_HepaRG_ABCB11: Life Technologies and Expression Analysis (LTEA) Assay for ABC Transporter (ABCB11) using HepaRG (AID 2283463); conditions: mRNA level, 48 h; actives raise or lower the signal
# How it was run: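 Differentiated human HepaRG cells in serum-free induction medium, dosed in duplicate for 48 h. Eight-point half-log series from 100 uM in 0.5% DMSO; ABCB11 mRNA by qRT-PCR, normalized to ACTB, GAPDH, POLR2A, fitted bidirectionally versus DMSO.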
# [9] = read-out: ABC Transporter (ABCC2), ABCC2 (gene 1244); assay: LTEA_HepaRG_ABCC2: Life Technologies and Expression Analysis (LTEA) Assay for ABC Transporter (ABCC2) using HepaRG (AID 2283464); conditions: mRNA level, 48 h; actives raise or lower the signal
# How it was run: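 qRT-PCR (TaqMan, Fluidigm array) read-out of ABCC2 mRNA, normalized to three housekeeping genes. Differentiated HepaRG cells were treated 48 h in serum-free induction medium with 8-point half-log series from 100 uM in 0.5% DMSO; curves fitted bidirectionally relative to DMSO.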
# [10] = read-out: Broad substrate specificity ATP-binding cassette transporter ABCG2 (Homo sapiens) (UniProt Q9UNQ0); assay: LTEA_HepaRG_ABCG2: Life Technologies and Expression Analysis (LTEA) Assay for ABC Transporter (ABCG2) using HepaRG (AID 2283465); conditions: mRNA level, 48 h; actives raise or lower the signal
# How it was run: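 Differentiated HepaRG cells were exposed for 48 h in serum-free induction medium to 8 half-log concentrations, top 100 uM, in 0.5% DMSO. ABCG2 mRNA was measured by qRT-PCR, normalized to ACTB, GAPDH and POLR2A, with bidirectional fitting versus DMSO.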
# [11] = read-out: ATP-citrate lyase (ACLY), ACLY (gene 47); assay: LTEA_HepaRG_ACLY: Life Technologies and Expression Analysis (LTEA) Assay for ATP-citrate lyase (ACLY) using HepaRG (AID 2283466); conditions: mRNA level, 48 h; actives raise or lower the signal
# How it was run: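 Differentiated HepaRG cells exposed 48 h in serum-free induction medium to eight half-log concentrations up to 100 uM in 0.5% DMSO, duplicates. Transcript measured by Fluidigm TaqMan qRT-PCR, normalized to ACTB, GAPDH, POLR2A; bidirectional fit versus DMSO.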
# [12] = read-out: Alkaline Phosphatase, Placental (ALPP) gene, ALPP (gene 250); assay: LTEA_HepaRG_ALPP: Life Technologies and Expression Analysis (LTEA) Assay for Alkaline Phosphatase, Placental (ALPP) gene using HepaRG (AID 2283468); conditions: mRNA level, 48 h; actives raise or lower the signal
# How it was run: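 qRT-PCR readout of ALPP mRNA (Fluidigm TaqMan), normalized to ACTB/GAPDH/POLR2A, after 48 h chemical exposure of HepaRG cells; 8-point half-log series, top 100 uM, 0.5% DMSO vehicle. Bidirectional curve fit versus DMSO baseline.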
# [13] = read-out: Bcl-2 (BAD) gene, BAD (gene 572); assay: LTEA_HepaRG_BAD: Life Technologies and Expression Analysis (LTEA) Assay for Bcl-2 (BAD) gene using HepaRG (AID 2283469); conditions: mRNA level, 48 h; actives raise or lower the signal
# How it was run: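 Differentiated HepaRG cells were exposed in duplicate in 0.5% DMSO for 48 h to eight-point half-log concentrations up to 100 uM. BAD mRNA was measured by Fluidigm TaqMan qRT-PCR, normalized to ACTB, GAPDH and POLR2A, and fitted bidirectionally against DMSO.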
# [14] = read-out: Bcl-2 (BAX) gene, BAX (gene 581); assay: LTEA_HepaRG_BAX: Life Technologies and Expression Analysis (LTEA) Assay for Bcl-2 (BAX) gene using HepaRG (AID 2283470); conditions: mRNA level, 48 h; actives raise or lower the signal
# How it was run: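 Concentration-response endpoint fitted in both directions relative to 0.5% DMSO vehicle. Human HepaRG cultures receive test chemicals for 48 h at up to 100 uM; BAX mRNA is quantified by qRT-PCR against housekeeping genes.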
# [15] = read-out: adenosine kinase (ADK) gene, ADK (gene 132); assay: LTEA_HepaRG_ADK: Life Technologies and Expression Analysis (LTEA) Assay for adenosine kinase (ADK) gene using HepaRG (AID 2283471); conditions: mRNA level, 48 h; actives raise or lower the signal
# How it was run: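 ADK expression quantified by qRT-PCR, normalised to three housekeeping genes, after 48 h exposure of HepaRG cells to eight concentrations (top 100 uM, half-log steps, duplicate, 0.5% DMSO). Up- or down-regulation fitted relative to vehicle.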
# [16] = read-out: Alpha-fetoprotein (AFP) gene, AFP (gene 174); assay: LTEA_HepaRG_AFP: Life Technologies and Expression Analysis (LTEA) Assay for Alpha-fetoprotein (AFP) gene using HepaRG (AID 2283472); conditions: mRNA level, 48 h; actives raise or lower the signal
# How it was run: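 After a 48 h plating period, cells are moved to serum-free induction medium and dosed in duplicate (100 uM maximum, half-log dilutions, 0.5% DMSO) for another 48 h. Total RNA goes to TaqMan qRT-PCR; AFP signal is housekeeping-normalized.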
# BCL2L11 (gene 10018) = assay: LTEA_HepaRG_BCL2L11: Life Technologies and Expression Analysis (LTEA) Assay for Bcl-2 (BCL2L11) gene using HepaRG (AID 2283473); conditions: mRNA level, 48 h; actives raise or lower the signal
# How it was run: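 HepaRG, 48 h exposure, 8-pt half-log series from 100 uM in 0.5% DMSO, duplicates; qRT-PCR (Fluidigm TaqMan) for BCL2L11, housekeeping-normalized; bidirectional curve fit relative to DMSO baseline.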
# [17] = read-out: Apolipoprotein A-V (APOA5) gene, APOA5 (gene 116519); assay: LTEA_HepaRG_APOA5: Life Technologies and Expression Analysis (LTEA) Assay for Apolipoprotein A-V (APOA5) gene using HepaRG (AID 2283474); conditions: mRNA level, 48 h; actives raise or lower the signal
# How it was run: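 HepaRG, 48 h chemical exposure in serum-free induction medium, 8-pt half-log series (top 100 uM), 0.5% DMSO vehicle, duplicates. Readout: APOA5 mRNA by qRT-PCR, housekeeping-normalized; bidirectional fit vs DMSO baseline.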
# [18] = read-out: Peroxisomal acyl-coenzyme A oxidase 1 (ACOX1) gene, ACOX1 (gene 51); assay: LTEA_HepaRG_ACOX1: Life Technologies and Expression Analysis (LTEA) Assay for Peroxisomal acyl-coenzyme A oxidase 1 (ACOX1) gene using HepaRG (AID 2283467); conditions: mRNA level, 48 h; actives raise or lower the signal
# How it was run: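 HepaRG cells, plated 48 h then switched to serum-free induction medium, were exposed in duplicate for 48 h to 8-point half-log concentrations up to 100 uM in 0.5% DMSO. ACOX1 mRNA was measured by qRT-PCR, normalized to ACTB/GAPDH/POLR2A, and fitted bidirectionally versus DMSO.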
# [19] = CEETOX_H295R_TESTO: CeeTox H295R High-throughput Steroidogenesis Assay for Testosterone (TESTO) (AID 2283457); conditions: actives raise or lower the signal
# How it was run: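 Readout: testosterone quantified by HPLC-MS/MS (C18, ESI positive) after MTBE liquid-liquid extraction of culture medium. Cells were H295R, 48 h chemical exposure per OECD 456 with modifications. Gain or loss of signal fitted relative to DMSO.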
# Sequence of Broad substrate specificity ATP-binding cassette transporter ABCG2 (Homo sapiens) (Q9UNQ0 whole entry, looked up): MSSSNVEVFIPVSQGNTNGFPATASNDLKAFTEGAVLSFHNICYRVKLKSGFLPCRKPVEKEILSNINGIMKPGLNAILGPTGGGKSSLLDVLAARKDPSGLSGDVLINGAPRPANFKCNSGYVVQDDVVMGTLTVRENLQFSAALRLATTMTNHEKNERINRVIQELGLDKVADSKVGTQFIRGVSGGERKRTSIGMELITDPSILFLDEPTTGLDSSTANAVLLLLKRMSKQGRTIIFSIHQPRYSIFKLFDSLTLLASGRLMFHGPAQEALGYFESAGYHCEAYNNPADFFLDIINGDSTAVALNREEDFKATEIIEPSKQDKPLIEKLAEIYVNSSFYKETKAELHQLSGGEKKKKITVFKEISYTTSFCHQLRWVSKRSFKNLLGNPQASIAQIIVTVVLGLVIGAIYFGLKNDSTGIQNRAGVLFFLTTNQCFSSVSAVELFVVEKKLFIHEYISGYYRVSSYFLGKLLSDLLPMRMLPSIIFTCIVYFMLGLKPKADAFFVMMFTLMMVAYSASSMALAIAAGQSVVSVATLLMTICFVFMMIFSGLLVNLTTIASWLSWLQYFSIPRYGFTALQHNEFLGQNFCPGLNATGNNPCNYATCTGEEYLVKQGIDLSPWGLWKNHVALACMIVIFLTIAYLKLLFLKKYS
smiles,measurement,setting,value
CN(Cc1cnc2nc(N)nc(N)c2n1)c1ccc(C(=O)N[C@@H](CCC(=O)O)C(=O)O)cc1,outcome,[1],inactive
same,outcome,[2],inactive
same,outcome,[3],inactive
same,outcome,[4],inactive
same,outcome,[5],inactive
same,outcome,[6],inactive
same,outcome,[7],inactive
same,AC50,[8],206 nM (active)
same,outcome,[9],inactive
same,outcome,[10],inactive
same,outcome,[11],inactive
same,outcome,[12],inactive
same,outcome,[13],inactive
same,outcome,[14],inactive
same,outcome,[15],inactive
same,AC50,[16],231 nM (active)
same,outcome,BCL2L11 (gene 10018),inactive
same,outcome,[17],inactive
CCCCCCCCCCCCCCC,AC50,[1],50 µM (active)
same,outcome,[2],inactive
same,outcome,[3],inactive
same,outcome,[4],inactive
same,outcome,[5],inactive
same,outcome,[6],inactive
same,outcome,[7],inactive
same,outcome,[8],inactive
same,outcome,[9],inactive
same,outcome,[10],inactive
same,outcome,[11],inactive
same,outcome,[18],inactive
same,outcome,[12],inactive
same,outcome,[13],inactive
same,outcome,[14],inactive
same,outcome,[15],inactive
same,outcome,[16],inactive
same,outcome,BCL2L11 (gene 10018),inactive
same,outcome,[17],inactive
CC(C)CCOCCC(C)C,outcome,[19],inactive
